# Compounds with a hit are over-represented: about 0.81% of the library has one in this group of screens.
# IDE act: IDE (human) activation, cell-based; hit rate 0.073% among 340,000; P14735; HEK cells, FAbeta-B cleavage, fluorescence polarization; 0% vehicle, 100% cell-free pure enzyme wells; activation, % at 5.96 µM;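 active = activation above the mean of all tested compounds plus 3 SD, set per screening campaign, cut at about 17% in these data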
# RTF Ca sens act: increases calcium sensitivity of human cardiac regulated thin filaments; hit rate 0.24% among 340,000; P19429+P45379; IANBD-labeled TnC RTF fluorescence at EC20 calcium; 0% EC20 calcium, 100% full calcium; activation, % at 7.2 µM;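 active = activation above the mean over all tested compounds plus 3 SD, cut at about 30% in these data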;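 note: rise in fluorescence read as greater calcium sensitivity of cardiac thin filaments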
# C-LANA FP: inhibitors of KSHV LANA C-terminal domain DNA binding. MBP-C-LANA/FAM-LBS DNA binding, fluorescence polarization. inhibition, % at 9 µM. hit rate 0.078% among 340,000;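 active = highest replicate inhibition at or above 60% at 9 µM, even if other replicates fall short; inactive = all replicates below 60% inhibition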
# Keap1 Nrf2 FP: Keap1-Nrf2 (human) interaction inhibition | Q14145 | Keap1 Kelch-Nrf2 peptide fluorescence polarization, 1536-well | inhibition, % at 9.4 µM | hit rate 0.15% among 340,000 | AID 504523; in the data active = inhibition above about 12%;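 note: human Keap1 Kelch domain with fluorescein labeled Nrf2 9mer peptide probe; higher means more block of Keap1 binding to Nrf2 peptide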
# Cardiac RTF inh: cardiac RTF calcium desensitization; P19429+P45379; IANBD-labeled cardiac RTF, Ca2+ fluorescence; inhibition, % at 7.15 µM; hit rate 0.12% among 340,000; AID 493244;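 active = inhibition above the mean inhibition of all tested compounds plus 3 SD, cut at about 17% in these data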;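 note: assay run at fixed EC70 calcium of 1.6 mM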
# IDE inh: inhibitors of human insulin-degrading enzyme in cells; HEK cells, FAbetaB cleavage, fluorescence polarization; inhibition, % at 5.59 µM; hit rate 0.41% among 320,000; AID 434962;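 active = percent inhibition above the average of all tested compounds plus 3 SD, set per screening campaign, cut at about 16% in these data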;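 note: IDE supplied by intact live HEK cells; FP after avidin binding of uncleaved biotin substrate so inhibition keeps polarization high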
# IDE inh confirm: cellular human IDE inhibition, confirmation. shares compounds with IDE inh. HEK cells, FAbetaB cleavage, fluorescence polarization. inhibition, % at 5.59 µM. hit rate 51% among 1,200;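 active = mean inhibition across triplicate wells above the cutoff set by the earlier primary insulin-degrading enzyme screen, cut at about 16% in these data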
# HEK cytotox: kills HEK cells in IDE inhibitor counter-screen; shares compounds with IDE inh; HEK293 cytotoxicity, ATP luminescence; inhibition, % at 5.59 µM; hit rate 28% among 1,200; AID 449730; in the data active = inhibition above about 22%
# Numbers stand for hits; n = inactive; x = no result given; + = active, no number.
SMILES,IDE act,RTF Ca sens act,C-LANA FP,Keap1 Nrf2 FP,Cardiac RTF inh,IDE inh,IDE inh confirm,HEK cytotox
CSc1nnc(N2C(=O)C(O)=C(C(=O)c3ccco3)C2c2cccc(Cl)c2)s1 (stereo not drawn),n,n,n,n,n,29,n,n
CCN(CC)C(=O)Cn1cc(C(=O)C(=O)N2CC=C(c3ccccc3)CC2)c2ccccc21,n,n,n,n,n,19,21,n
CCOC(=O)C1=C(CSc2nc(CC)c(C)cc2C#N)OC(N)=C(C#N)C1c1ccc(OC)cc1 (stereo not drawn),n,n,n,n,n,22,n,n
O=c1cc(O)c2ccccc2n1Cc1ccccc1F,n,n,n,n,n,n,x,x
O=C(NC1CCCCC1)C1CCN(C(=O)c2ccc(Cl)cc2)CC1,n,n,n,n,n,n,x,x
O=C(NCCCN1CCOCC1)C(=O)N/N=C/c1cccc2ccccc12,n,n,n,n,n,16,n,n
CCOC(=O)C1CCCN(C2=NC(=O)/C(=C/c3ccc(O)c(OCC)c3)S2)C1 (stereo not drawn),n,n,n,n,n,23,72,n
Clc1ccc(C[n+]2csc3ccccc32)cc1,n,n,n,n,n,20,n,n
N#C/C(=C/c1ccc(O)c(O)c1)c1nc2ccccc2[nH]1,n,n,n,n,n,47,93,n
OCCC1CN(Cc2cccn2-c2ccccn2)CCN1C1CCCCC1 (stereo not drawn),n,n,n,n,n,n,x,x
Cc1cc(C)c(S(C)(=O)=O)c(=O)[nH]1,n,n,n,n,n,n,x,x
COc1ccc(C(CC(=O)N2CCCC2)c2ccc(F)cc2)cc1 (stereo not drawn),n,n,n,n,n,17,n,n
CCC(=O)Nc1nnc(CSCc2ccc(F)cc2)s1,n,n,n,n,n,n,x,x
CCC(CC)COC(=O)C1=C(C)NC(=O)NC1c1ccc2c(c1)OCO2 (stereo not drawn),n,n,n,n,n,n,x,x
N=c1oc2c3c4c(cc2cc1C(=O)Nc1ccccc1)CCCN4CCC3,n,+,n,n,n,51,26,n
NC(N)=N/N=C/c1ccc(Cl)cc1Cl,n,n,n,n,n,23,n,25
O=C(O)c1ccc(-c2ccc(/C=N/Nc3ccc([N+](=O)[O-])cc3)o2)cc1,n,n,n,n,n,21,41,n
CC(C)(C)OC(=O)N[C@@H](C(=O)OC(C)(C)C)c1ccc(C(F)(F)F)cc1,n,n,n,n,n,n,x,x
O=S(=O)(CCN1CCCCC1)CCS(=O)(=O)CCN1CCCCC1,n,n,n,n,n,x,x,x
Cc1ccc(NC(=O)c2cc3ccccc3oc2=N)cc1,n,n,n,n,n,n,x,x
CC1(C)NC(=O)N(CC(O)Cn2nnc3ccccc32)C1=O (stereo not drawn),n,n,n,n,n,n,x,x
CSc1ccccc1OCc1cc(C(=O)NCCn2nc(C)cc2C)no1,34,n,n,n,n,n,x,x
CC1CCN(c2ccc3c(c2)S(=O)(=O)c2cccc(C(=O)NCc4cccc(F)c4)c2C3=O)CC1,n,164,n,n,n,24,32,23
COC(=O)c1ccc2c(c1)C(=O)/C(=C/c1ccc(O)cc1)O2,n,n,n,n,n,55,86,n
CC(=O)Nc1ccc(NC(=O)CSc2ncc(C(=O)Nc3ccccc3)c(=O)n2C)cc1,n,n,n,n,n,n,x,x
COc1ccccc1CN=Cc1[nH]c2ccc(Br)c(Cl)c2c1O,n,n,n,n,n,n,x,x
COc1cc(/C=C2\SC(=S)N(NC(=O)c3cccnc3)C2=O)ccc1O,n,n,n,n,n,114,159,n
CC1CCN(c2c(NCc3ccc(C(=O)N4CCN(C5CCCCC5)CC4)cc3)c(=O)c2=O)CC1,n,n,n,n,n,n,x,x
Cc1nnsc1C(=O)N/N=C/c1ccc2ccccc2c1O,n,n,n,n,n,90,114,113
CC(=O)Oc1ccc(/C=C2/Oc3ccccc3C2=O)cc1,n,n,n,n,n,28,66,n

# Screening data as filed in PubChem.
